# HIF-2a inh – HIF-2a reporter inhibitors, primary screen, luminescence, 786-0 RCC cells. 786-0 RCC cells HIF-2a reporter, luciferase luminescence, overnight. inhibition, % at 18.8 µM. 360,000 compounds, 0.72% hits. AID 624352, 2012;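 active = inhibition of the luminescence signal of 40% or more relative to plate controls, in a single-dose primary screen at 18.75 µM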
# CF NFkB block – inhibitors of PAF-induced NF-kB signaling, primary screen, cell-based, GFP fluorescence, uHTS. KKLEB NF-kB-GFP reporter, GFP fluorescence overnight. inhibition, % at 5 µM. 360,000 compounds, 0.86% hits. AID 588850, 2011;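 active = at least 50% inhibition at 5 µM, scaled per plate between neutral and stimulator controls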;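 note: PAF is a Pseudomonas aeruginosa culture filtrate used as stimulus; plate controls were PAF-stimulated DMSO wells for no effect and unstimulated DMSO wells for full effect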
# TROY NFkB inh – inhibitors of TROY-driven NF-kB signaling, primary screen, Q293 LMP1-TROYcd cells, NF-kB luciferase, uHTS; Q293 LMP1-TROYcd NF-kB luciferase reporter, 4 h; inhibition, % at 10 µM; 360,000 compounds, 0.98% hits; AID 1347056, 2019;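 active = compounds whose plate-normalised and pattern-corrected inhibition of the luciferase reporter signal at the single screening dose is 50% or more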
# Peg3 prom inh – Peg3 promoter-driven luciferase inhibitors, primary screen, cell-based, HeLa, luciferase luminescence. HeLa PEG-Prom luciferase reporter, overnight. 360,000 compounds, 1.7% hits. AID 588405, 2011. inhibition, % at 20 µM;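 active = inhibition of at least 50% at 20 µM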
# KKLEB tox – cytotoxicity in KKLEB CF airway cells, primary screen, cytotoxicity control for CF NF-kB inhibitor project, cell-based, uHTS, fluorescence assay plates; KKLEB CF airway cells viability, ATPlite luminescence, overnight; active compounds read low; cells stimulated with P. aeruginosa culture filtrate; activity change (cytotoxicity), % at 5 µM; 360,000 compounds, 0.36% hits; AID 602141, 2011;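 active = corrected activity change at or below -50% at 5 µM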
# TWEAK-Fn14 inh – inhibitors of TWEAK-Fn14 signaling, primary screen, luciferase reporter cells, uHTS; TWEAK-stimulated Fn14 reporter cells, luciferase luminescence, 8 h; inhibition, % at 10 µM; 360,000 compounds, 2% hits; AID 1159606, 2016; in the data active = inhibition above about 50%
# CF NFkB conf – inhibitors of PAF-induced NF-kB signaling, retest, confirmation, cell-based, GFP fluorescence, single concentration | 1,300 compounds, 64% hits | KKLEB CF airway cells, overnight | AID 602472, 2012 | shares compounds with CF NFkB block | inhibition, % at 5 µM; in the data active = inhibition above about 40%;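 note: stimulus PAF is a Pseudomonas aeruginosa filtrate and not platelet activating factor; plate controls were DMSO wells with stimulus for no effect and unstimulated DMSO wells for full effect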
# The depositor's hits bear a star; i = inactive; · = not tested or not shown. Sampled rows, rich in hits. Any-hit rate of the full collection: about 3.9%.
SMILES,HIF-2a inh,CF NFkB block,TROY NFkB inh,Peg3 prom inh,KKLEB tox,TWEAK-Fn14 inh,CF NFkB conf
Cc1coc2c1C(=O)C(=O)c1c-2ccc2c(C)cccc12,-87,34,1,46,-28,26,·
CC(C)C[C@H]1CNC(=S)N1C[C@H]1CCCN1C[C@H](Cc1ccccc1)N1C[C@H](Cc2ccc(O)cc2)N(CC2CCCCC2)C1=S,-12,65*,-18,93*,-22,27,19
COc1ccc(CCNC(=O)c2cccc([N+](=O)[O-])c2)cc1OC,29,62*,21,7,6,-18,22
CSc1cccc(NC(=S)N(CCCN2CCCC2)Cc2cccs2)c1,5,-8,8,1,-10,-11,·
C[n+]1cn(CC(O)COCc2ccccc2)c2ccccc21 (stereo unspecified),-4,-15,3,0,-2,-8,·
Cc1cccc2sc(NC(=O)[C@@H]3CCCN3C(=O)c3cccs3)nc12,14,-13,0,-4,7,17,·
O=[N+]([O-])c1ccc(NC(=S)NCCc2ccc(F)cc2)cc1,-84,50*,27,26,-48,66*,66*
Cc1ccc2oc(C(=O)N3CCC(O)(c4cccc(C(F)(F)F)c4)CC3)c(C)c2c1,-133,9,-22,-57,-1,-40,·
CC(=O)N1C(C(=O)O)CSC1c1cccc(C)c1 (stereo unspecified),13,17,8,-1,-3,2,·
CC[C@]12c3[nH]c4ccccc4c3CCN1C(=O)C(CC(=O)NCc1cccc(C(F)(F)F)c1)C[C@@H]2C(=O)N1CCN(C(=O)C2CC2)CC1 (stereo partly specified),-2,6,-7,1,1,11,·
Cc1ccc(/C=N/NC(=O)c2n[nH]c3c2CCCC3)cc1,-217,49,-18,-240,-11,-9,·
CC(C)N(C(=O)[C@H]1C[C@H](CC(=O)NCc2cccc(C(F)(F)F)c2)C(=O)N2CCc3c([nH]c4ccc(Cl)cc34)[C@]12C)C(C)C,-16,60*,31,59*,-41,48,39
COc1ccc(-c2nc(N3CCOCC3)nc3n[nH]c(N)c23)cc1,29,69*,5,22,-26,-17,56*
CCc1cc(-c2[nH]ncc2-c2ccc(OC)cc2)c(O)cc1O,31,76*,49,55*,3,64*,81*
O=C(/C=C/c1ccc(Cl)c(Cl)c1)N1CCc2ccccc21,-210,-18,-72,-189,7,-46,·
COc1ccccc1S(=O)(=O)N(C)C[C@H]1OCc2cn(nn2)CCCC(=O)N([C@H](C)CO)C[C@@H]1C,-1,21,-6,-2,3,0,·
COc1ccc(C2/C=C\CN(S(=O)(=O)c3cccc4cccnc34)CC(=O)N2Cc2ccc(F)cc2)cc1 (stereo unspecified),16,14,0,21,-1,15,·
CC(=O)[C@@]1(O)CC[C@H]2[C@@H]3C[C@H](C)C4=CC(=O)CC[C@]4(C)[C@H]3CC[C@@]21C,19,54*,11,-7,18,-8,-86
CCOC(=O)c1ccc(NC(=O)Nc2nncs2)cc1,-148,66*,-7,-268,-22,12,81*
CCCc1nnc(NC(=O)c2nc(S(=O)(=O)Cc3ccc(C)cc3)ncc2Cl)s1,-1,90*,62*,103*,-33,95*,91*
CCCNC(=O)c1ccc(CN2CCc3ccccc3C2)cc1,1,1,4,7,-2,-17,·
CCN(c1ccccc1)c1nc(C#N)nc(N(CC)c2ccccc2)n1,23,52*,16,1,-25,10,-20
Clc1ccc(NNc2ccnc3cc(Cl)ccc23)cc1,-7,14,-18,5,-10,-4,·
COc1cccc(NC(=O)Cn2nnc(C(=O)Nc3cc(Cl)ccc3OC)c2N)c1,0,56*,-30,19,-36,5,9
COc1ccccc1N1CCN(C(=O)Cn2ncc3c([nH]c4ccccc43)c2=O)CC1,14,2,6,7,-3,9,·
SMILES,HIF-2a inh,CF NFkB block,TROY NFkB inh,Peg3 prom inh,KKLEB tox,TWEAK-Fn14 inh,CF NFkB conf
COc1ccccc1NS(=O)(=O)c1ccc(NC(=O)c2ccccn2)cc1,-1,20,7,16,-5,4,·
Cc1nc2c(C(=O)NCCC(C)C)c[nH]n2c(=O)c1Cl,12,-8,7,-4,11,10,·
COc1ccc(OC)c(N(CCN2C(=O)c3ccccc3C2=O)C(=O)CCl)c1,8,62*,-7,22,-42,26,99*
COc1ccc(/C=N/Nc2nc(-c3cccnc3)nc3ccccc23)cc1OC,-94,64*,9,-1,-1,7,68*
COc1ccccc1C(=O)NC(CCSC)C(=O)NC1CC1 (stereo unspecified),4,1,1,-15,11,5,·
Oc1ccc(C[C@H]2CNC(=S)N2CC2CCCN2C[C@H](Cc2ccc(O)cc2)N2C[C@H](Cc3ccc(O)cc3)N(CC3CCCCCC3)C2=S)cc1 (stereo partly specified),-43,62*,35,54*,-14,89*,32
CCn1c(SC)nc2cc(S(=O)(=O)N3CCCCC3)ccc21,15,52*,-2,-12,-8,7,41*
O=c1c(-c2c(O)cc(O)c3c2O[C@H](c2ccc(O)cc2)CC3)c(-c2ccc(O)cc2)oc2cc(O)cc(O)c12,2,75*,-1,47,0,36,101*
COc1ccc(OC)c(Nc2ncnc3ccc(Br)cc23)c1,33,54*,18,37,-24,36,68*
O=C(Nc1ccccc1)C1=C[C@@H](c2ccccc2)C[C@@H](OCc2ccc(CO)cc2)O1,-192,0,-48,-116,5,-86,·
CCN(CC)c1ccc(CNc2nc3ccccc3n2CCN2CCCCC2)cc1,1,55*,49,44,-45,-1,37
COc1ccc(/C=C/C(=O)c2oc3ccc(F)cc3c2C)cc1,-42,-6,-34,-4,-10,-9,·
Cc1ccc([N+](=O)[O-])cc1N/C=C/C(=O)c1ccco1,-171,-30,-27,-126,8,-49,·
CC(=O)N(CC(C)C(=O)O)c1c(I)cc(I)c(N)c1I (stereo unspecified),33,64*,15,4,33,-19,21
COc1ccc(C2=Nn3c(nnc3-c3ccccc3OC)SC2)cc1OC1CCOC1 (stereo unspecified),36,58*,38,6,-3,6,81*
Nc1cccc2c1C(=O)N(C(=O)/C=C/c1ccc(F)cc1)C2=O,29,65*,16,102*,-24,84*,15
CC(C)C[C@H]1CNC(=S)N1C[C@H]1CCCN1C[C@H](Cc1ccccc1)N1C[C@H](Cc2ccc(O)cc2)N(CCc2ccccc2)C1=S,-14,66*,12,12,-11,9,31

# Compound activity deposited in PubChem BioAssay by Sanford-Burnham Center for Chemical Genomics.
